± gives the standard deviation of the averaged measurements.
What was measured:
Conditions in all cases: concentration: 10 µM; 24 h
HCC1569 [1] = assay: cell number relative to DMSO (% of DMSO); higher = more cells (less growth inhibition / toxicity)
Summary of the method: (§1)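 Compounds were applied at 10 µM for 24 h at 37 °C, in triplicate, to HCC1569 and TDF cells. The cells were then fixed and stained for H1.0, and nuclei were counterstained with DAPI. Nuclear H1.0 intensity or cell number is reported relative to the plate control as a percent, taking the median of replicates. Smoothing for positional effects was applied to HCC1569 values only.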

TDF [2] = assay: as above
Summary of the method: as §1

TDF [3] = assay: H1.0 immunofluorescence intensity relative to DMSO (% of DMSO); higher = stronger H1.0 induction, active = 120 or more
Summary of the method: as §1

HCC1569 [4] = assay: H1.0 immunofluorescence intensity relative to DMSO (% of DMSO); higher = stronger H1.0 induction, active = 140 or more
Summary of the method: as §1
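For H1.0 immunofluorescence intensity relative to DMSO in this document: TDF is a line of transformed human dermal fibroblasts of mesenchymal origin.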
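For cell number relative to DMSO in this document: TDF denotes transformed human dermal fibroblasts of mesenchymal origin.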

SMILES | cell number (HCC1569 [1]) | cell number (TDF [2]) | H1.0 immunofluorescence intensity (TDF [3]) | H1.0 immunofluorescence intensity (HCC1569 [4])
Cl.NCCc1c[nH]c2ccccc12 [Tryptamine hydrochloride] | 99.1 | 98.5 | 95.5 (inactive) | 97.2 (inactive)
Cl.O=C(CCCN1CCC2(CC1)C(=O)NCN2c1ccccc1)c1ccc(F)cc1 [Spiperone hydrochloride] | 105 | 87.3 | 116 (inactive) | 99.6 (inactive)
O=P1(N(CCCl)CCCl)NCCCO1 (stereo unspecified) [Cyclophosphamide] | 107 | 95.5 | 101 (inactive) | 101 (inactive)
CCCCCC=CC=CC(CCCCCCCC(=O)O)OO (stereo unspecified) | 101 | 94 | 100 (inactive) | 94.9 (inactive)
O=c1c2ccccc2[se]n1-c1ccccc1 [Ebselen] | 102.1 ± 0.14 | 97.7 ± 1.2 | 102 (inactive) | 114 (inactive)
CN1C(=O)C23CC4=CC=CC(O)C4N2C(=O)C1(CO)SS3 (stereo unspecified) [Gliotoxin] | 0.969 | 0.3 |  | 
O=c1cccc2n1CC1CNCC2C1 (single isomer, unassigned; (-)) [(-)-Cytisine] | 103 | 85.2 | 102 (inactive) | 96.6 (inactive)
Br.C=CCN1CCc2cccc3c2C1Cc1ccc(O)c(O)c1-3 (stereo not drawn) [R(-)-N-Allylnorapomorphine hydrobromide] | 84.8 | 85.6 | 104 (inactive) | 110 (inactive)
Cl.Oc1cc2c(cc1O)C1c3ccccc3CNC1CC2 (stereo unspecified) [Dihydrexidine hydrochloride] | 96.3 | 118 | 82.7 (inactive) | 103 (inactive)
CC1Cc2c(Cl)cc(C(=O)NC(Cc3ccccc3)C(=O)O)c(O)c2C(=O)O1 (stereo unspecified) [Ochratoxin A] | 107 | 92.7 | 103 (inactive) | 92.1 (inactive)
CC(C)CC1C(=O)N2CCCC2C2(O)OC(NC(=O)C3C=C4c5cccc6[nH]c(Br)c(c56)CC4N(C)C3)(C(C)C)C(=O)N12.CS(=O)(=O)O (stereo unspecified) [Bromocriptine mesylate] | 99.5 ± 2.3 | 102.8 ± 0.3 | 94.1 (inactive) | 102 (inactive)
Cl.Cl.Oc1ccc2c3c1OC1c4[nH]c5c(c4CC4(O)C(C2)N(CC2CC2)CCC314)CC1(O)C2Cc3ccc(O)c4c3C1(CCN2CC1CC1)C5O4 (stereo unspecified) [nor-Binaltorphimine dihydrochloride] | 106 | 114 | 94.9 (inactive) | 89.7 (inactive)
Cl.NCC(O)c1cc(O)c(O)cc1F (stereo unspecified) [6-Fluoronorepinephrine hydrochloride] | 99.2 | 111 | 89.4 (inactive) | 83.2 (inactive)
C1CCc2nnnn2CC1 [Pentylenetetrazole] | 102 | 113 | 99 (inactive) | 98.1 (inactive)
Cc1ccccc1-n1c(Cn2cnc3c(N)ncnc32)nc2cccc(C)c2c1=O | 90.8 | 99.7 | 91.9 (inactive) | 102 (inactive)
CN1C2CCC1CC(OC(=O)c1cc(Cl)cc(Cl)c1)C2 (stereo unspecified) [3-Tropanyl-3,5-dichlorobenzoate] | 100 | 106 | 102 (inactive) | 108 (inactive)
CCN1CC2(COC)CCC(O)C34C5CC6C(OC)CC(O)(C(CC23)C14)C5C6OC(C)=O (stereo unspecified) [Condelphine] | 101 | 105 | 98.6 (inactive) | 102 (inactive)
CC12CCC(O)CC1CCC1C2CCC2(C)C(c3ccc(=O)oc3)CCC12O (stereo unspecified) [Bufalin] | 52.7 | 45 | 114 (inactive) | 107 (inactive)
CNC(=O)Oc1ccc2c(c1)C1(C)CCN(C)C1N2C.CNC(=O)Oc1ccc2c(c1)C1(C)CCN(C)C1N2C.O=S(=O)(O)O (stereo unspecified) [Physostigmine sulfate] | 97.1 | 102 | 90.4 (inactive) | 106 (inactive)
CCc1c(C(=O)OC)ncc2[nH]c3cc(OC)c(OC)cc3c12 [Methyl 6,7-dimethoxy-4-ethyl-beta-carboline-3-carboxylate] | 95.8 | 99.5 | 88.1 (inactive) | 130 (inactive)
CC1CCC2C(C)C3CCC4(O)C(CC5C4CC(=O)C4CC(=O)CCC45C)C3CN2C1 (stereo unspecified) [Sevedindione] | 99.8 | 110 | 91.7 (inactive) | 85 (inactive)
NC1CC1c1ccccc1 (stereo unspecified) [Tranylcypromine] | 102 | 117 | 109 (inactive) | 96 (inactive)

From the supplement of paper PMC7156485
